In PubChem BioAssay (EPA / NIEHS):
Where “and” joins values, the source holds several entries; their conditions need not be identical. Equal entries are not always repeated. Results filed as inconclusive are left out. The source holds several records for some structures; these can differ, active in one and inactive in another. Calls of active or inactive are those of the source. Rule for the calls, unless noted: active = hit-call score of the fitted dose curve at least 0.9, where 1 is the maximum; inconclusive = response in the unintended direction; inactive = score below 0.9.

Legend:
[1] = biological target: Bile acid receptor (Homo sapiens) (UniProt Q96RI1); assay: ATG_IR1_CIS: Attagene CIS-FACTORIAL HepG2 Assay for human Nuclear Receptor Subfamily 1 Group H Member 4 (NR1H4), IR1 submotif (AID 2282946; active = hit-call score of the fitted dose curve at least 0.9, where 1 is the maximum; inactive = score below 0.9); conditions: IR1 reporter transcription, actives raise or lower the signal
Procedure, shortened: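 HepG2 cells transiently transfected with multiple cis-promoter-driven reporter units to measure endogenous transcription factor activity; 24 h exposure. Reporter mRNA read by RT-PCR, FAM labelling, HpaI digestion and capillary electrophoresis. Bidirectional fit versus DMSO.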

[2] = biological target: Nuclear receptor subfamily 1 group I member 3 (Homo sapiens) (UniProt Q14994); assay: ATG_CAR_TRANS: Attagene TRANS-FACTORIAL HepG2 Assay for human Constitutive Androstane Receptor (CAR) (AID 2282969); conditions: HepG2 Attagene TRANS-FACTORIAL CAR reporter;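 note: activators raise reporter mRNA above DMSO so AC50 marks induction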
Procedure, shortened: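 HepG2 cells transiently transfected with GAL4-UAS reporter units; TRANS format reads activity of exogenous chimeric NR-Gal4 protein. After 24 h dosing, reporter mRNA quantified by RT-PCR, 6-FAM labelling and capillary electrophoresis; gain of signal fitted against DMSO.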

[3] = biological target: Oxysterols receptor LXR-alpha (Homo sapiens) (UniProt Q13133); assay: ATG_LXRa_TRANS: Attagene TRANS-FACTORIAL HepG2 Assay for human Liver X Receptor alpha (LXRa) (AID 2282980); conditions: HepG2 Attagene TRANS reporter, LXRa transactivation
Procedure, shortened: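 HepG2 cells were transiently transfected with multiplexed reporter units driven by chimeric LXRa–GAL4 fusion proteins, then dosed for 24 h. Reporter mRNA was quantified by RT-PCR, fluorescent labelling and capillary electrophoresis; gain of signal fitted against DMSO baseline.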

[4] = biological target: Oxysterols receptor LXR-beta (Homo sapiens) (UniProt P55055); assay: ATG_LXRb_TRANS: Attagene TRANS-FACTORIAL HepG2 Assay for human Liver X Receptor beta (LXRb) (AID 2282981); conditions: HepG2 Attagene TRANS GAL4-LXRb reporter, mRNA
Procedure, shortened: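 HepG2 cells transiently transfected with GAL4-UAS reporter units for chimeric NR-Gal4 proteins, dosed for 24 h. Reporter transcripts measured by RT-PCR and capillary electrophoresis; gain-of-signal fitting relative to DMSO.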

[5] = biological target: human Peroxisome Proliferator-activated Receptor delta (PPARd), PPARD (gene 5467) (UniProt Q03181); assay: ATG_PPARd_TRANS: Attagene TRANS-FACTORIAL HepG2 Assay for human Peroxisome Proliferator-activated Receptor delta (PPARd) (AID 2283002)
Procedure, shortened: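 Read-out: reporter mRNA induction, quantified by fluorescent RT-PCR products resolved by capillary electrophoresis. Human HepG2 liver cells carried transiently transfected Gal4-UAS reporter constructs with chimeric NR-Gal4 fusions. Cells were dosed for 24 h; DMSO served as baseline.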

[6] = biological target: human RAR-related Orphan Receptor beta (RORb), RORB (gene 6096) (UniProt Q92753); assay: ATG_RORb_TRANS: Attagene TRANS-FACTORIAL HepG2 Assay for human RAR-related Orphan Receptor beta (RORb) (AID 2283010)
Procedure, shortened: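 HepG2 cells transiently transfected with GAL4-UAS reporter units expressing chimeric NR-Gal4 protein; reporter mRNA measured 24 h after dosing by RT-PCR, 6-FAM labelling and capillary electrophoresis. Gain-of-signal fitted relative to DMSO baseline.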

[7] = TOX21_p53_BLA_p2_viability: Viability Assessment in the Tox21 HCT-116 p53 Agonism Beta-lactamase Assay, Phase 2 (AID 2283591);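 note: compound exposure lasted 16 h at 37 °C; actives lower the ATP signal meaning cytotoxicity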
Procedure, shortened: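 HCT116 p53-bla cells, 4000/well, dosed after 5 h plating (217-fold dilution of DMSO stocks) and incubated 16 h at 37C. Viability taken as cellular ATP by CellTiter-Glo luminescence after 30 min RT; signal loss marks cytotoxicity.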

[8] = biological target: Cellular tumor antigen p53 (Homo sapiens) (UniProt P04637); assay: TOX21_p53_BLA_p2_ratio: Tox21 HCT-116 p53 Agonism Beta-lactamase Assay, Ratio, Phase 2 (AID 2283592)
Procedure, shortened: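 HCT116 cells carrying a p53-responsive beta-lactamase reporter were plated, incubated 5 h at 37C, then dosed with compounds in DMSO (217-fold dilution) for 16 h. CCF4-AM substrate was added for 2 h at room temperature; the 460/530 nm emission ratio gave gain-of-signal activity relative to DMSO.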

[9] = biological target: Cellular tumor antigen p53 (Homo sapiens) (UniProt P04637); assay: TOX21_p53_BLA_p3_ratio: Tox21 HCT-116 p53 Agonism Beta-lactamase Assay, Ratio, Phase 3 (AID 2283596)
Procedure, shortened: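 HCT116 p53-bla cells (4000/well) given compound in DMSO (217-fold dilution) after 5 h, incubated 16 h at 37C. CCF4-AM substrate 2 h at room temperature; 460/530 nm emission ratio, gain fitted against DMSO.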

[10] = biological target: Cellular tumor antigen p53 (Homo sapiens) (UniProt P04637); assay: TOX21_p53_BLA_p5_ratio: Tox21 HCT-116 p53 Agonism Beta-lactamase Assay, Ratio, Phase 5 (AID 2283599)
Procedure, shortened: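 HCT-116 p53-bla cells (4000/well) plated 5 h, dosed with compound (217-fold DMSO dilution) for 16 h at 37 C; CCF4-AM substrate 2 h at room temperature. Activity is the 460/530 nm emission ratio (405 nm excitation), fitted in gain-of-signal direction versus DMSO.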

[11] = ACEA_ER_AUC_viability: ACEA Biosciences xCELLigence Real-Time Cell Analysis on Estrogen Receptor Agonism for Viability (AID 2283782);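 note: continuous compound exposure with impedance area under curve over 80 h; hit means loss of impedance signal meaning reduced cell growth or viability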
Procedure, shortened: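 T47D cells preconditioned in phenol red-free RPMI with charcoal-stripped FBS, then dosed with 8-point 1:4 series from 100 uM (up to 0.5% DMSO). Impedance monitored up to ~80 h; area-under-curve loss versus DMSO taken as viability.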

[12] = biological target: Hepatocyte nuclear factor 4-alpha (Homo sapiens) (UniProt P41235); assay: ATG_HNF4a_TRANS: Attagene TRANS-FACTORIAL HepG2 Assay for human Hepatocyte Nuclear Factor 4 alpha (HNF4a) (AID 2282982); conditions: HepG2 HNF4a transactivation reporter, mRNA readout
Procedure, shortened: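 HepG2 cells transiently transfected with HNF4a-Gal4 chimera and GAL4-UAS reporter units, dosed for 24 h. Reporter mRNA measured by RT-PCR, fluorescent primer extension and capillary electrophoresis; gain-of-signal fitted relative to DMSO.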

[13] = ATG_XTT_Cytotoxicity: Cytotoxicity Assessment in the Attagene TRANS-FACTORIAL HepG2 Assay (AID 2283584)
Procedure, shortened: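 HepG2 human liver cells, transiently transfected with multiple GAL4-UAS reporter units, were dosed and read at 24 h by XTT as cell number. Loss of signal was fitted relative to DMSO negative control baseline.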

[14] = TOX21_p53_BLA_p3_viability: Viability Assessment in the Tox21 HCT-116 p53 Agonism Beta-lactamase Assay, Phase 3 (AID 2283593);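 note: cells exposed to compound for 16 h before reading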
Procedure, shortened: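 HCT116 cells, 4000/well, dosed 5 h after plating by pin transfer (217-fold dilution from DMSO stock) and incubated 16 h at 37C, 5% CO2. Viability read as ATP luminescence with CellTiter-Glo after 30 min at room temperature.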

[15] = TOX21_p53_BLA_p4_viability: Viability Assessment in the Tox21 HCT-116 p53 Agonism Beta-lactamase Assay, Phase 4 (AID 2283597);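 note: hits lower the luminescence signal meaning cytotoxicity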
Procedure, shortened: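 HCT116 p53-bla cells (4000/well) rested 5 h at 37C, then received compounds in DMSO (217-fold dilution) for 16 h at 37C, 5% CO2. CellTiter-Glo was added after the CCF4-AM read, and luminescence was read after 30 min at room temperature.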

[16] = CCTE_Harrill_HTTr_CellCount_MCF7: CCTE's Cell Proliferation Assessment for the High-Throughput Transcriptomics (HTTr) Platform, Harrill Lab (AID 2284012);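 note: cells exposed to compound for six hours; intended direction is loss of nuclei count meaning fewer cells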
Procedure, shortened: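 MCF7 cells exposed 6 hours to an eight-point dilution series; Hoechst-stained nuclei counted by high-content imaging. Bidirectional curve fitting against DMSO baseline.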

[17] = biological target: Cellular tumor antigen p53 (Homo sapiens) (UniProt P04637); assay: TOX21_p53_BLA_p4_ratio: Tox21 HCT-116 p53 Agonism Beta-lactamase Assay, Ratio, Phase 4 (AID 2283601)
Procedure, shortened: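 HCT-116 p53 beta-lactamase reporter cells (4000/well) preincubated 5 h, then compound (217-fold dilution of DMSO stock) for 16 h at 37C. CCF4-AM substrate added 2 h at room temperature; 460/530 nm emission ratio fitted upward versus DMSO.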

[18] = ATG_ERE_CIS: Attagene CIS-FACTORIAL HepG2 Assay for Estrogen Response Element (ERE) (AID 2282940; active = hit-call score of the fitted dose curve at least 0.9, where 1 is the maximum; inactive = score below 0.9); conditions: HepG2 ERE cis-reporter, Attagene RNA transcript; actives raise or lower the signal
Procedure, shortened: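 After a 24 h chemical treatment, RNA from reporter-transfected HepG2 cells is reverse-transcribed, PCR-amplified and fluorescently labelled. Fragments separated by capillary electrophoresis give reporter signal; DMSO serves as negative control.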

[19] = biological target: Glucocorticoid receptor (Homo sapiens) (UniProt P04150); assay: ATG_GR_TRANS: Attagene TRANS-FACTORIAL HepG2 Assay for human Glucocorticoid Receptor (GR) (AID 2282978); conditions: HepG2 Attagene TRANS GR reporter, mRNA transcription;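 note: activators score as hits since higher reporter transcript over DMSO is fitted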
Procedure, shortened: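 Readout is reporter transcript from a chimeric GR-Gal4 acting on GAL4-UAS in transfected human HepG2 liver cells after 24 h exposure, quantified by RT-PCR and capillary electrophoresis. Activation fitted upward against DMSO.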

[20] = biological target: human RAR-related Orphan Receptor gamma (RORg), RORC (gene 6097) (UniProt P51449); assay: ATG_RORg_TRANS: Attagene TRANS-FACTORIAL HepG2 Assay for human RAR-related Orphan Receptor gamma (RORg) (AID 2283011)
Procedure, shortened: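 Readout: reporter transcript induction (RT-PCR, fluorescent primer extension, capillary electrophoresis) after 24 h compound exposure of transiently transfected HepG2 cells carrying a RORg-Gal4 chimera and GAL4-UAS reporters; DMSO served as baseline, with increasing signal fitted.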

Measured: AC50

Chain of human Peroxisome Proliferator-activated Receptor delta (PPARd), PPARD (gene 5467) (Q03181 whole entry, looked up, the tested form may be a part): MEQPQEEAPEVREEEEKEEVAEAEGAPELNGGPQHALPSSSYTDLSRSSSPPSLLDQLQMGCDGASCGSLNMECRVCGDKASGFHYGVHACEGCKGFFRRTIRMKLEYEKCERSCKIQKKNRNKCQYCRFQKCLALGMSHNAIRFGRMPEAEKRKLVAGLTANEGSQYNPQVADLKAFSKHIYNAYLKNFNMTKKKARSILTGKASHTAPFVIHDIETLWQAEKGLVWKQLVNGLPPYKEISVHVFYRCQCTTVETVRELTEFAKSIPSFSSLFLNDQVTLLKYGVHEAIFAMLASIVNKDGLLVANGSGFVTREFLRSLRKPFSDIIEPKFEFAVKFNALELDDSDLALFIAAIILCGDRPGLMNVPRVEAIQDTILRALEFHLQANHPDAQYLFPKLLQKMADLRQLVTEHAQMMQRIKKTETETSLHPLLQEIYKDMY
Chain of human RAR-related Orphan Receptor gamma (RORg), RORC (gene 6097) (P51449 whole entry, looked up, the tested form may be a part): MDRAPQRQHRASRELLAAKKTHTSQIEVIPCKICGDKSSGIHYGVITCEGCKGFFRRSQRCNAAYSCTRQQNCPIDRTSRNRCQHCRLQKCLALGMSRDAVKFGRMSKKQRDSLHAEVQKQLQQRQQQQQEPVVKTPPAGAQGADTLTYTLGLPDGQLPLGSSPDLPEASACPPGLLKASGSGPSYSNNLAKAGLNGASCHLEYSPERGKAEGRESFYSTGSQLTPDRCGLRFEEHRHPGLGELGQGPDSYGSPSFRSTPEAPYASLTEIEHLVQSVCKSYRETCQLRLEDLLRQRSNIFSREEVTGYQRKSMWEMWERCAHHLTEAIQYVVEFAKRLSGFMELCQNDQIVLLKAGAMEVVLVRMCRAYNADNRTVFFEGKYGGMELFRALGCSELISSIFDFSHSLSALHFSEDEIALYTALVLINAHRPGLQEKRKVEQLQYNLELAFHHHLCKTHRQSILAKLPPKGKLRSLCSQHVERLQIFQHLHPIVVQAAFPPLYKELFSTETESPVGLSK
Chain of Bile acid receptor (Homo sapiens) (Q96RI1 whole entry, looked up): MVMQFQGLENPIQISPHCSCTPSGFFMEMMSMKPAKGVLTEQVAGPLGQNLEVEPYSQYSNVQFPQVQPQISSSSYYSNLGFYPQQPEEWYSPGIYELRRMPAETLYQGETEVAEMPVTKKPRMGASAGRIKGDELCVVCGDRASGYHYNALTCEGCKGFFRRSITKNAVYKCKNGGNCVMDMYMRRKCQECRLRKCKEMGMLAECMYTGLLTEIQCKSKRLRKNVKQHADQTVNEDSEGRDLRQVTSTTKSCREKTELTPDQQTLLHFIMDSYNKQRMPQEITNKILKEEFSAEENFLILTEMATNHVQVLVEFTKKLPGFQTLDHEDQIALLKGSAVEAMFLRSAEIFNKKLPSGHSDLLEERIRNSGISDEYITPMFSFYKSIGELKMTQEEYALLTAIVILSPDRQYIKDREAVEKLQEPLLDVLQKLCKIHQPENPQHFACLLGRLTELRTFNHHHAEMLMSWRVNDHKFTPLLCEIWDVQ
Chain of Nuclear receptor subfamily 1 group I member 3 (Homo sapiens) (Q14994 whole entry, looked up, the tested form may be a part): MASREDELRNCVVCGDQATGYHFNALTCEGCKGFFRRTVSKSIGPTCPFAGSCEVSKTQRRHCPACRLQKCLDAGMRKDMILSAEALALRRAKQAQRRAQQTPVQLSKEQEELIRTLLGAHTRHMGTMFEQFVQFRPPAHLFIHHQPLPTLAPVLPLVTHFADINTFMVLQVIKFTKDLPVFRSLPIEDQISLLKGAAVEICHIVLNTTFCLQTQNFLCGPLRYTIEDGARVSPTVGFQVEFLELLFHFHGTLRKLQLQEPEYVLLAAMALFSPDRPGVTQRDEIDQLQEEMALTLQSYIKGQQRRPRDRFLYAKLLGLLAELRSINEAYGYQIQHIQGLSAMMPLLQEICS
Chain of Cellular tumor antigen p53 (Homo sapiens) (P04637 whole entry, looked up): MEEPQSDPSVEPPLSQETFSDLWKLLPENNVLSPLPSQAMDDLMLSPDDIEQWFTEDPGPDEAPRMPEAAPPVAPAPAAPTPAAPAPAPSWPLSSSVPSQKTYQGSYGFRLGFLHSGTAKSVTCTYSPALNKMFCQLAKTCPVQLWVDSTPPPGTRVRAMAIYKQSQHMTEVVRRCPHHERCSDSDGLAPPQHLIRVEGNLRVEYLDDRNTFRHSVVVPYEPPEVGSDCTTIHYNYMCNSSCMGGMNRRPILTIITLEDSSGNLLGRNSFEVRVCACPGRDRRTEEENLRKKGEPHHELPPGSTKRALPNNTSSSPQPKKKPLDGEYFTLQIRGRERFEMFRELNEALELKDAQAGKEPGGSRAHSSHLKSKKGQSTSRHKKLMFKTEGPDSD
Chain of Oxysterols receptor LXR-alpha (Homo sapiens) (Q13133 whole entry, looked up, the tested form may be a part): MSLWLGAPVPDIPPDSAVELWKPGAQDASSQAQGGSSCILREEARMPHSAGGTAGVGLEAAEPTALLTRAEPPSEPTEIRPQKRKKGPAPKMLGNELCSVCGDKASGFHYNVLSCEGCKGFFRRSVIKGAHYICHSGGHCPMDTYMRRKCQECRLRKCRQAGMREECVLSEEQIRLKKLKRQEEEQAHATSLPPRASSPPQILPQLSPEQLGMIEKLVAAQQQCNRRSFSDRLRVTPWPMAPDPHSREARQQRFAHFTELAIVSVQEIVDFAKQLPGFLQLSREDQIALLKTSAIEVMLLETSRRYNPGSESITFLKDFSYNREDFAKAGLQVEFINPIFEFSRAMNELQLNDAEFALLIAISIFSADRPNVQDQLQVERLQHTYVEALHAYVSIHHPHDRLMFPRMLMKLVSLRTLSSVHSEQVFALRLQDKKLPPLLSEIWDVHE
Chain of Oxysterols receptor LXR-beta (Homo sapiens) (P55055 whole entry, looked up, the tested form may be a part): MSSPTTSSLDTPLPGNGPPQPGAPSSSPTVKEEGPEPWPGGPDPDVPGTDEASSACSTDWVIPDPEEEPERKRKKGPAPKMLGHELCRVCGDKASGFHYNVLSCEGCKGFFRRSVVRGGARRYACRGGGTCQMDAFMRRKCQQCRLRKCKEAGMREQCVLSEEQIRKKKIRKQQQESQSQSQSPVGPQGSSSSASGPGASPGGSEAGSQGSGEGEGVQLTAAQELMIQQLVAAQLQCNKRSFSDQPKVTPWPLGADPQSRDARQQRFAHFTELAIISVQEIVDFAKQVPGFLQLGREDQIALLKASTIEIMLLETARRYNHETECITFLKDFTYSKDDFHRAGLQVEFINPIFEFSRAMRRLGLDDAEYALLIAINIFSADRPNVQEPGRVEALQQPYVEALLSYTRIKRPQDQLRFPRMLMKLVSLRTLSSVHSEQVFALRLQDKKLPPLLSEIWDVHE
Chain of Hepatocyte nuclear factor 4-alpha (Homo sapiens) (P41235 whole entry, looked up, the tested form may be a part): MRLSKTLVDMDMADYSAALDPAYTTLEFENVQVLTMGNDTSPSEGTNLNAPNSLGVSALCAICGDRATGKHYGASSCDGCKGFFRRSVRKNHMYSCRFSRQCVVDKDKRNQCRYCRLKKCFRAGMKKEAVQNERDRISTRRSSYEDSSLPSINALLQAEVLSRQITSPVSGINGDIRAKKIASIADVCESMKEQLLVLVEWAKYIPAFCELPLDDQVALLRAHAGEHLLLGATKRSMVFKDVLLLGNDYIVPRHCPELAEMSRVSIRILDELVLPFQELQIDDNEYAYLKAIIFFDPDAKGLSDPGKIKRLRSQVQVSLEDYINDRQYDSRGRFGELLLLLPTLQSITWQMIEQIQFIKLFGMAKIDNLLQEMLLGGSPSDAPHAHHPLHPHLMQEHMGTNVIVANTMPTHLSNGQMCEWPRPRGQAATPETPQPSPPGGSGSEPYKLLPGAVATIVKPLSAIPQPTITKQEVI
Chain of human RAR-related Orphan Receptor beta (RORb), RORB (gene 6096) (Q92753 whole entry, looked up, the tested form may be a part): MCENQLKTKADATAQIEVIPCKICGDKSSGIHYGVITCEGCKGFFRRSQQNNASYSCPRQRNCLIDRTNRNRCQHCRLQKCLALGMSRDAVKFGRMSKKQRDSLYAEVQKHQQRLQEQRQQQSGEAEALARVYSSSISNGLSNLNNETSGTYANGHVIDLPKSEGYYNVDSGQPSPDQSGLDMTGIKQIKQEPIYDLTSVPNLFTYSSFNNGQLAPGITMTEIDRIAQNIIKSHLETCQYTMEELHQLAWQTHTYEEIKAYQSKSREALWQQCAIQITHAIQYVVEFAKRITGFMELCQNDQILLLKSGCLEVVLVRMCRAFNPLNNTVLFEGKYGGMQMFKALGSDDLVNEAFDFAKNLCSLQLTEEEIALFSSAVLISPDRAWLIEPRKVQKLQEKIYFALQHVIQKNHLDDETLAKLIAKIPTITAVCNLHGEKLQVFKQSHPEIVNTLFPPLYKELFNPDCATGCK
Chain of Glucocorticoid receptor (Homo sapiens) (P04150 whole entry, looked up, the tested form may be a part): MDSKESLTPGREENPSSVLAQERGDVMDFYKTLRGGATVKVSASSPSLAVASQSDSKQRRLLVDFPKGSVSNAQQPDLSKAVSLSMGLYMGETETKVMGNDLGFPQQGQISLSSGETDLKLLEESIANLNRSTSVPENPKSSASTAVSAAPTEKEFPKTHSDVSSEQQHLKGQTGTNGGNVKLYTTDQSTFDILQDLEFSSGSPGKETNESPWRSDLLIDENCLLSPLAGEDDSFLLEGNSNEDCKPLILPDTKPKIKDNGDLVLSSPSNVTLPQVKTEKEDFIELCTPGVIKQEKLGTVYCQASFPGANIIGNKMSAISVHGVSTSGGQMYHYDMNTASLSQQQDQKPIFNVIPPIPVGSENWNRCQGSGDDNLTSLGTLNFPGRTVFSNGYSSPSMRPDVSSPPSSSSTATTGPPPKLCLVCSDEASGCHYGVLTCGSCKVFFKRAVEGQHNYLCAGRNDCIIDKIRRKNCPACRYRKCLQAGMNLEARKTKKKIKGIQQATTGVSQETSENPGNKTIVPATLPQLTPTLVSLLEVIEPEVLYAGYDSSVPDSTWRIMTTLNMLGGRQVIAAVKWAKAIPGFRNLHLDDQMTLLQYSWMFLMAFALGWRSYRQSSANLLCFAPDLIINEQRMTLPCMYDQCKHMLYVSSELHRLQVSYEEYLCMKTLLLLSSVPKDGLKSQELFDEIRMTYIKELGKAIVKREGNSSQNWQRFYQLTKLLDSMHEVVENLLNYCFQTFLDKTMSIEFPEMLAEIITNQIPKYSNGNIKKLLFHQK

COc1cc(OC)nc(Oc2cccc(Oc3nc(OC)cc(OC)n3)c2C(=O)O)n1
inactive: [1] | [2] | [3] | [4] | [5] | [6] | [7] | [8] | [9] | [10] | [11]

O=C1C=CC(=O)C=C1
inactive: [2] | [4] | [12] | [6] | [13] | [7] | [8] | [9] | [15] | [10] | [16]
active: [14] 72.3 µM and 76.5 µM | [9] 71.3 µM

Nc1ccccc1
inactive: [3] | [4] | [9] | [10] | [17] | [16]

C=C(Cl)Cl
not listed: [1] | [6] | [8] | [9] | [10] | [11] | [14] | [16]
inactive: all other assays above

Oc1ccc(Cl)cc1
inactive: [2] | [3] | [12] | [20] | [7] | [8] | [9] | [15] | [10] | [17] | [16]

SCc1ccco1
inactive: [18] | [1] | [2] | [5]

O=P1(NCCCl)OCCCN1CCCl (stereo not drawn)
active: [11] 37.7 µM
inactive: [19] | [4] | [6] | [13]

CCC(Br)(CC)C(=O)NC(N)=O
inactive: [1] | [3] | [20] | [7] | [8] | [10] | [11]

CC1OC(C)OC(C)O1 (stereo not drawn)
active: [14] 42.6 µM | [9] 34.1 µM
inactive: [1] | [12] | [5] | [6] | [13] | [7] | [8] | [14] | [9] | [10] | [17] | [11]
